According to the supplement of paper PMC8975748:
Counter-ions that a name gives are not always drawn. ± gives the standard deviation of the averaged measurements.

What was measured:
[1] = system: Saccharomyces cerevisiae BY4741 SeMeCo community; assay: mean cell size (pixel area) (pixels); higher = larger cells; settings: 10 µM; 24 h; SM minimal medium
Method in brief: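 A four-plasmid fluorescent Saccharomyces cerevisiae BY4741 community was tested; each plasmid complements one auxotrophy and carries a fluorescent marker. An overnight preculture at OD600 = 1.0 was diluted to OD600 = 0.3, and 70 µl was added to 384-well plates acoustically predosed with drug (final 10 µM) in SM medium for 24 h. Cells were fixed with paraformaldehyde and imaged by automated confocal microscopy, with analysis in Harmony. Mean cell pixel area per well is averaged over 3 replicates. Same SeMeCo high-content imaging drug screen: Selleck FDA-approved drugs at 10 µM, 24 h in SM medium, 384-well plates, 3 replicates.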

[2] = system: Saccharomyces cerevisiae BY4741 SeMeCo community; assay: z-score of prototroph abundance vs DMSO median; higher = larger share of this subpopulation than in DMSO controls; settings: 10 µM; 24 h; SM minimal medium; subpopulation (auxotrophy): Prototroph
Method in brief: (§1)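 Subpopulation abundance was reported as a z-score against the median of vehicle wells. The Saccharomyces cerevisiae BY4741 community, carrying four plasmids that each restored one auxotrophy and encoded a distinct fluorescent protein, was grown 24 h in minimal SM medium in 384-well plates holding library drugs at 10 µM final. Cells were paraformaldehyde-fixed and imaged by automated confocal microscopy, with single-auxotroph fluorescent strains used for thresholds and autofluorescence correction.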

[3] = system: Saccharomyces cerevisiae BY4741 SeMeCo community; assay: z-score of subpopulation abundance vs DMSO median, subpopulation auxotrophic for M; higher = larger share of this subpopulation than in DMSO controls; settings: 10 µM; 24 h; SM minimal medium; subpopulation (auxotrophy): M
Method in brief: as §1

[4] = system: Saccharomyces cerevisiae BY4741 SeMeCo community; assay: z-score of subpopulation abundance vs DMSO median, subpopulation auxotrophic for L; higher = larger share of this subpopulation than in DMSO controls; settings: 10 µM; 24 h; SM minimal medium; subpopulation (auxotrophy): L
Method in brief: as §1

[5] = system: Saccharomyces cerevisiae BY4741 SeMeCo community; assay: z-score of subpopulation abundance vs DMSO median, subpopulation auxotrophic for H; higher = larger share of this subpopulation than in DMSO controls; settings: 10 µM; 24 h; SM minimal medium; subpopulation (auxotrophy): H
Method in brief: as §1

[6] = system: Saccharomyces cerevisiae BY4741 SeMeCo community; assay: z-score of subpopulation abundance vs DMSO median, subpopulation auxotrophic for LU; higher = larger share of this subpopulation than in DMSO controls; settings: 10 µM; 24 h; SM minimal medium; subpopulation (auxotrophy): LU
Method in brief: as §1

[7] = system: Saccharomyces cerevisiae BY4741 SeMeCo community; assay: z-score of subpopulation abundance vs DMSO median, subpopulation auxotrophic for LM; higher = larger share of this subpopulation than in DMSO controls; settings: 10 µM; 24 h; SM minimal medium; subpopulation (auxotrophy): LM
Method in brief: as §1

[8] = system: Saccharomyces cerevisiae BY4741 SeMeCo community; assay: z-score of subpopulation abundance vs DMSO median, subpopulation auxotrophic for UM; higher = larger share of this subpopulation than in DMSO controls; settings: 10 µM; 24 h; SM minimal medium; subpopulation (auxotrophy): UM
Method in brief: as §1

[9] = system: Saccharomyces cerevisiae BY4741 SeMeCo community; assay: z-score of subpopulation abundance vs DMSO median, subpopulation auxotrophic for HL; higher = larger share of this subpopulation than in DMSO controls; settings: 10 µM; 24 h; SM minimal medium; subpopulation (auxotrophy): HL
Method in brief: as §1

[10] = system: Saccharomyces cerevisiae BY4741 SeMeCo community; assay: z-score of subpopulation abundance vs DMSO median, subpopulation auxotrophic for HLU; higher = larger share of this subpopulation than in DMSO controls; settings: 10 µM; 24 h; SM minimal medium; subpopulation (auxotrophy): HLU
Method in brief: as §1

[11] = system: Saccharomyces cerevisiae BY4741 SeMeCo community; assay: z-score of subpopulation abundance vs DMSO median, subpopulation auxotrophic for HLM; higher = larger share of this subpopulation than in DMSO controls; settings: 10 µM; 24 h; SM minimal medium; subpopulation (auxotrophy): HLM
Method in brief: as §1

[12] = system: Saccharomyces cerevisiae BY4741 SeMeCo community; assay: z-score of subpopulation abundance vs DMSO median, subpopulation auxotrophic for LUM; higher = larger share of this subpopulation than in DMSO controls; settings: 10 µM; 24 h; SM minimal medium; subpopulation (auxotrophy): LUM
Method in brief: as §1

[13] = system: Saccharomyces cerevisiae BY4741 SeMeCo community; assay: z-score of subpopulation abundance vs DMSO median, subpopulation auxotrophic for HLUM; higher = larger share of this subpopulation than in DMSO controls; settings: 10 µM; 24 h; SM minimal medium; subpopulation (auxotrophy): HLUM
Method in brief: as §1

[14] = system: Saccharomyces cerevisiae BY4741 SeMeCo community; assay: z-score of subpopulation abundance vs DMSO median, subpopulation auxotrophic for U; higher = larger share of this subpopulation than in DMSO controls; settings: 10 µM; 24 h; SM minimal medium; subpopulation (auxotrophy): U
Method in brief: as §1

[15] = system: Saccharomyces cerevisiae BY4741 SeMeCo community; assay: z-score of subpopulation abundance vs DMSO median, subpopulation auxotrophic for HM; higher = larger share of this subpopulation than in DMSO controls; settings: 10 µM; 24 h; SM minimal medium; subpopulation (auxotrophy): HM
Method in brief: as §1

[16] = system: Saccharomyces cerevisiae BY4741 SeMeCo community; assay: z-score of subpopulation abundance vs DMSO median, subpopulation auxotrophic for HU; higher = larger share of this subpopulation than in DMSO controls; settings: 10 µM; 24 h; SM minimal medium; subpopulation (auxotrophy): HU
Method in brief: as §1

[17] = system: Saccharomyces cerevisiae BY4741 SeMeCo community; assay: z-score of subpopulation abundance vs DMSO median, subpopulation auxotrophic for HUM; higher = larger share of this subpopulation than in DMSO controls; settings: 10 µM; 24 h; SM minimal medium; subpopulation (auxotrophy): HUM
Method in brief: as §1

Row | Compound | mean cell size [1] | z-score of prototroph abundance [2] | z-score of subpopulation abundance [3] | z-score of subpopulation abundance [4] | z-score of subpopulation abundance [5] | z-score of subpopulation abundance [6] | z-score of subpopulation abundance [7] | z-score of subpopulation abundance [8] | z-score of subpopulation abundance [9] | z-score of subpopulation abundance [10] | z-score of subpopulation abundance [11] | z-score of subpopulation abundance [12] | z-score of subpopulation abundance [13] | z-score of subpopulation abundance [14] | z-score of subpopulation abundance [15] | z-score of subpopulation abundance [16] | z-score of subpopulation abundance [17]
1 | CCOc1cc(NC(C)=O)ccc1C(=O)OC [Ethopabate] | 12.6 ± 0.26 | -0.33 | 0.39 | 0.35 | -0.59 | 1.2 | 0.15 | 0.48 | 0.25 | -0.1 | 0.97 | 0.24 | 2.14 |  |  |  | 
2 | CCN1CCN(c2cc3c(cc2F)c(=O)c(C(=O)O)cn3C2CC2)CC1 [Enrofloxacin] | 12.04 ± 0.1 | 0.16 | 0.24 | -0.5 | -0.13 | -0.21 | 0.01 | 0 | -0.47 | -0.04 | 0.21 | -0.06 | -0.35 | 0.01 | -0.25 | 0.07 | 
3 | CCCCc1oc2ccccc2c1C(=O)c1cc(I)c(OCCN(CC)CC)c(I)c1 [Amiodarone HCl] | 11.3 ± 0.26 | -5.29 | 9.41 | -2.82 | 1.97 | -1.37 | 1.3 | 9.26 | 3.55 | 4.05 | 5.74 | 6.07 | 5.2 |  | 3.86 |  | 
4 | Cc1[nH]c(=O)c(C#N)cc1-c1ccncc1 [Milrinone] | 12.4 ± 0.18 | 1 | -0.56 | -0.03 | -0.52 | -0.56 | -0.5 | -0.1 | -0.41 | -0.86 | -0.75 | -0.06 | -1.21 | 0.34 | -0.67 | -0.62 | 
5 | COc1cc(O)c(C(=O)Nc2nc(C(=O)NCCN(C(C)C)C(C)C)cs2)cc1OC [Acotiamide] | 12.14 ± 0.12 | -0.88 | 0.17 | 1.18 | 0.24 | 0.41 | 1.66 | 0.28 |  | 1.61 | 0.73 | 1.3 | 1.15 |  | 0.64 | -0.06 | 
6 | CS(=O)(=O)c1ccc(C2=C(c3ccccc3)C(=O)OC2)cc1 [Rofecoxib] | 12.3 ± 0.16 | -0.48 | 0.64 | 1.07 | 0.29 | 0.3 | 1.55 | 0.95 | 0.69 | 1.31 | 1.01 | 1.28 | 0.43 | -0.52 |  |  | 
7 | CC[C@H]1OC(=O)[C@H](C)[C@@H](O[C@H]2C[C@@](C)(OC)[C@@H](O)[C@H](C)O2)[C@H](C)[C@@H](O[C@@H]2O[C@H](C)C[C@H](N(C)C)[C@H]2O)[C@](C)(O)C[C@@H](C)CN(C)[C@H](C)[C@@H](O)[C@]1(C)O [Azithromycin] | 12.5 ± 0.14 | -0.03 | -0.81 | 0.82 | -0.15 | 0.14 | 0.27 | -0.55 | -0.27 | -0.06 | 0.46 | 0.31 | 0.36 | -0.41 | -0.55 | 0.02 | 
8 | CC(=O)OCC1=C(C(=O)O)N2C(=O)[C@@H](NC(=O)Cc3cccs3)[C@H]2SC1 [Cephalothin] | 12.7 ± 0.19 | 0.3 | 1.49 | -0.16 |  | -0.87 | 0.02 | -0.2 | -0.42 | -0.21 | 0.05 |  | -0.41 | -1.22 | 1.49 |  | 
9 | CC(C)COCC(CN(Cc1ccccc1)c1ccccc1)N1CCCC1 (stereo unspecified) [Bepridil hydrochloride] | 12.5 ± 0.16 |  | -0.18 | 0.85 | 1.08 | 1.16 | -0.16 | 0.18 |  | 0.92 | 2.56 | 1.57 |  |  | 0.11 | 0.45 | 
10 | C[C@H](NCc1ccc(OCc2cccc(F)c2)cc1)C(N)=O [Safinamide] | 12.47 ± 0.075 |  | 0.59 | -0.58 | -0.07 | 0.99 | 0.37 | 0.6 | 0.15 | 0.72 | 1.35 | 0.42 | 0.95 | 1.46 | 0.41 | 1.16 | 
11 | COc1ccc(CN2CCN(C(c3ccc(F)cc3)c3ccc(F)cc3)CC2)c(OC)c1OC [Lomerizine 2HCl] | 12.443 ± 0.0032 | -0.1 | -0.52 | 0.3 | -0.09 | -0.08 | 0.33 | -0.33 | 0.04 | 0.88 | 0.32 | -0.31 | -0.64 | 0.28 | 0.78 |  | 
12 | CC(Cc1ccc(O)c(O)c1)C(C)Cc1ccc(O)c(O)c1 (stereo unspecified) [Nordihydroguaiaretic acid (NDGA)] | 12.5 ± 0.17 | 0.67 | -0.1 | 0.06 | -1.01 | -0.29 |  | -0.5 | -0.39 | 0.33 | -0.39 | 0.39 | -0.44 | -0.02 | -0.39 | -0.76 | 
13 | CCOC(=O)C1=C[C@@H](OC(CC)CC)[C@H](NC(C)=O)[C@@H](N)C1 [Oseltamivir Phosphate] | 12.42 ± 0.039 | 1.28 | -0.5 | 0.45 | 0.58 | -0.72 | 0.27 | -1.29 |  | -0.07 | 0.29 |  | 0.24 | -1.55 |  | -0.98 | 
14 | CCC[C@@H]1C[C@@H](C(=O)N[C@@H]([C@H]2O[C@H](SC)[C@H](O)[C@@H](O)[C@H]2O)[C@@H](C)O)N(C)C1 [Lincomycin Hydrochloride Monohydrate] | 12.3 ± 0.19 | -0.67 | 0.19 | -0.22 |  | 0.94 | -0.56 | 0.42 |  | 0.91 | -0.3 | 0.4 | 0.63 |  | -0.07 | 0.41 | 
15 | CN1C2CCC1CC(OC(=O)C(O)c1ccccc1)C2 (stereo unspecified) [Homatropine Bromide] | 12.31 ± 0.032 | -0.38 | -0.4 | -0.11 | -0.41 | 0.66 | -0.11 | 0.94 | -0.63 | -0.08 | -0.76 | 0.09 |  | 1.49 | -1.06 | 0.61 | 
16 | N#C/C(=C1/SC[C@@H](c2ccc(Cl)cc2Cl)S1)n1ccnc1 [Luliconazole] | 12 ± 0.31 | -8.67 | -2.68 | -1.35 |  | 0.85 | 1.33 |  | 4.75 | 5.26 | 16.8 | 4.52 | 11.1 | -0.31 | 7.54 | 10.5 | 
17 | C[C@@H](O)[C@H]1C(=O)N2C(C(=O)O)=C(SCCNC=N)C[C@H]12 [Imipenem] |  | -0.79 | 0.92 | -1.04 |  | -0.16 | 0.19 | 1.18 | -0.18 | -0.62 | 0.25 | 0.35 | -0.14 |  | 0.44 | -0.46 | 
18 | CC(C)Cc1ccc(C(C)C(=O)O)cc1 (stereo unspecified) [Ibuprofen] | 13.04 ± 0.12 | 3.17 | -0.51 | -0.92 | -0.54 | -2.51 | -0.71 | -3.84 | -0.54 | -0.51 |  | -2.23 | -0.59 | -1.82 | -1.2 | -2.1 | -3.22
19 | CC(C)C(=O)c1c(C(C)C)nn2ccccc12 [Ibudilast] | 12.6 ± 0.22 | 0.24 | -0.62 | -0.54 | -1.02 | 0.04 |  | 1.06 | -0.96 | -0.65 | -0.49 | -0.2 | -0.23 |  | -1.12 | 0.99 | 
